Data from PubChem BioAssay.
Active and inactive are the calls of the source. Unless noted, the rule behind the calls is not given here.

Experiments:
[1] = test system: XIP peptide (Xip251-270) binding; experiment: XIP fragment 251-270 binding compounds – biochemical, small-molecule microarray, fluorescence 635/667 nm, 0.1 µg/mL protein, primary screen (AID 1182); conditions: fluorescent protein binding, 635 nm, higher = more signal, called active from +8 up or from −8 down
[2] = test system: XIP peptide (Xip251-270); experiment: compounds binding XIP fragment 251-270 – biochemical, small-molecule microarray, fluorescence 635/667 nm, 0.5 µg/mL protein, primary screen (AID 1183); conditions: fluorescence 635 nm, higher = more signal
[3] = blood-stage malaria parasite viability loss – strain 3D7, DAPI fluorescence, 100 nL, primary screen (AID 1184);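 note: parasites grown inside human red blood cells in medium with human serum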; conditions: P. falciparum 3D7 growth, 3 d, higher = more signal
[4] = biological target: Homeobox protein Hox-A13 (Mus musculus) (UniProt Q62424); experiment: disruptors of Hoxa13 oligonucleotide interaction – biochemical, fluorescence polarization, labeled oligonucleotide, primary screen (AID 1185); conditions: Hoxa13:DNA binding, 15 min, higher = more signal, called active from +8 up or from −8 down
Chain of Homeobox protein Hox-A13 (Mus musculus) (Q62424 whole entry, looked up): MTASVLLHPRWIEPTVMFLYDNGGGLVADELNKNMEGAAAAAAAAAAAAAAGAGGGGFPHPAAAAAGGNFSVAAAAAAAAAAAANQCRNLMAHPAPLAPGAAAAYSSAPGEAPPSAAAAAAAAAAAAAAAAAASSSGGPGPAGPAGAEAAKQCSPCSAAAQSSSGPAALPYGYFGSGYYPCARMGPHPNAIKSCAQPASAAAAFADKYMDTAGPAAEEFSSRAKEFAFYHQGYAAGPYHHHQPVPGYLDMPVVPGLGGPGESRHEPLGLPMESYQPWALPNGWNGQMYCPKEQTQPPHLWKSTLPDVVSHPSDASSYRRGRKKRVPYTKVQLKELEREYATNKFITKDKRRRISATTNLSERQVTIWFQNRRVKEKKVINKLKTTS

[5] = blockers of DNA damage checkpoint Chk1 activation – imaging, HeLa, hydroxyurea, phospho-Chk1 antibody, percent positive cells, primary screen (AID 1186); conditions: hydroxyurea-induced phospho-Chk1 immunofluorescence imaging, higher = more signal
[6] = blockers of DNA damage checkpoint Chk1 activation – imaging, HeLa, hydroxyurea, phospho-Chk1 nuclear intensity, primary screen (AID 1187); conditions: hydroxyurea-induced phospho-Chk1 immunofluorescence imaging, higher = more signal

Row | SMILES | composite z-score [1] | composite z-score [2] | z-score [3] | z-score [4] | z-score [5] | z-score [6]
1 | C=CCOC(=O)[C@@H]1[C@H]2C(=O)O[C@H](c3ccccc3)[C@H](c3ccccc3)N2[C@H](c2ccc(OCCOC(=O)[C@@H]3C[C@@H]4C(=O)NCC(=O)N4[C@@H]3c3ccc(O)cc3)cc2)[C@@]12C(=O)Nc1ccc(I)cc12 | 0.549 (inactive) | 0.849 | -1.77 | -0.29 (inactive) | 0.273 (inactive) | 0.702 (inactive)
2 | COc1cc(C(O)C2C=CC3C(=O)NC(=O)C3N2Nc2ccccn2)cc(OC)c1OC (configuration not stated) | -0.0962 (inactive) | 0.405 | 1.26 | -2.19 (inactive) | 0.209 (inactive) | 0.228 (inactive)
3 | COC(=O)[C@@]1(Cc2ccccc2)[C@H]2c3cc(C(=O)N4CCCC4)n(Cc4ccc(S(C)(=O)=O)cc4)c3C[C@H]2CN1C(=O)c1ccccc1 | 0.478 (inactive) | 0.215 | -1.5 | -4.67 (inactive) | 0.267 (inactive) | -0.364 (inactive)
4 | C=C(/C(=C/C[C@H](OC(C)=O)c1ccc(CO)o1)c1cc(C(=O)OC)ccc1OC)C(C)C | -0.508 (inactive) | -0.567 | -2.09 | -4.8 (inactive) | -0.33 (inactive) | -0.286 (inactive)
5 | CO[C@H]1O[C@H](CO)[C@@H](OC(=O)Nc2ccc(Oc3ccccc3)cc2)[C@H](OC(=O)Nc2ccc3c(c2)OCO3)[C@H]1OC(=O)Nc1ccc2c(c1)OCO2 | 0.69 (inactive) | 0.891 | -2.33 | -5.25 (inactive) | -0.334 (inactive) | -0.152 (inactive)
6 | O=C1OCCC/C=C\[C@H]2OC34C=CCN(Cc5ccccc5)C(=O)[C@H]3N(CCCO)C(=O)[C@@H]4C12 (some centres not stated) | 0.0652 (inactive) | -0.616 | -0.125 | -4.98 (inactive) | -0.58 (inactive) | -0.324 (inactive)
7 | CCCC[C@@H]1C[C@H]1[C@@H](NC(=O)c1cccs1)c1ccc(-c2ccccc2)cc1 | 0.217 (inactive) | -0.319 | 0.0576 | -1.5 (inactive) | 0.0111 (inactive) | 0.0204 (inactive)
8 | CC(C)NC(=O)[C@@]1(c2ccc([N+](=O)[O-])cc2)CC(=O)N(C2CCCCC2)[C@@H]1c1ccc(CO)cc1I | 0.46 (inactive) | 0.697 | -1.63 | -4.64 (inactive) | 0.1 (inactive) | 0.635 (inactive)
9 | CC(C)N1C(=O)[C@@]2(Cc3ccccc31)c1ccccc1C(=O)N(Cc1ccccc1Cl)[C@H]2c1ccc(CO)cc1 | -0.26 (inactive) | 0.388 | -0.113 | -0.978 (inactive) | -0.339 (inactive) | -0.458 (inactive)
10 | CCOC(=O)C[C@H]1[C@H](OC(=O)c2ccc(-c3ccccc3)cc2)[C@@H](NC(=O)Cc2ccc(OC)cc2)c2cc(OCCCO)ccc2N1C(=O)c1ccccc1 | -0.243 (inactive) | -0.464 | -0.791 | -2.14 (inactive) | 0.2 (inactive) | 0.106 (inactive)
11 | CCN(CC)c1ccc(N2CC=CC34O[C@@H]5C=CCCOC(=O)C5[C@H]3C(=O)N(CCCCCCO)[C@@H]4C2=O)cc1 (some centres not stated) | 0.0059 (inactive) | 0.375 | -0.459 | -5.73 (inactive) | -0.43 (inactive) | 0.419 (inactive)
12 | O=C(OCc1ccccc1)C1=CCC2c3[nH]c4ccccc4c3C(=O)C1N2S(=O)(=O)c1ccccc1[N+](=O)[O-] (configuration not stated) | -0.0884 (inactive) | -0.0191 | -1.07 | -1.47 (inactive) | -0.824 (inactive) | -1.44 (inactive)
13 | CCOC(=O)C[C@H]1[C@H](OC(=O)c2ccccc2-c2ccccc2)[C@@H](NC(=O)CC(C)C)c2cc(OCCCO)ccc2N1C(=O)Cc1ccc(OC)cc1 | -0.245 (inactive) | -0.328 | -0.106 | -5.17 (inactive) | 0.34 (inactive) | 0.524 (inactive)
14 | O=C(NC1CC1)[C@@H]1c2ccccc2C(=O)N(Cc2ccccc2Cl)[C@H]1c1ccc(CO)cc1 | 0.628 (inactive) | 0.119 | -0.46 | -2.23 (inactive) | -0.825 (inactive) | -1.13 (inactive)
15 | CC(C)[Si]1(C(C)C)O[C@@H](c2ccccc2)c2cc(-c3ccc(-c4ccc(Cl)c(Cl)c4)o3)nc(-c3ccccc3)c21 | -0.142 (inactive) | 0.6 | 0.283 | -1.68 (inactive) | 0.025 (inactive) | -0.606 (inactive)
16 | CN1C(=O)C2C=CC(C(O)C3CC=CCC3)N(N(c3ccccc3)c3ccccc3)C2C1=O (configuration not stated) | 0.241 (inactive) | -0.283 | -0.201 | -1.18 (inactive) | 0.451 (inactive) | 0.0168 (inactive)
17 | C=C(CCCC)/C(=C/C[C@@H](OC(C)=O)c1ccc(OCCO)cc1)c1cnc2ccccc2c1 | 0.591 (inactive) | 0.751 | -3 | -3.65 (inactive) | -0.66 (inactive) | -0.0832 (inactive)
